Screens deposited in PubChem BioAssay by National Center for Advancing Translational Sciences (NCATS).
Only a selection was taken, and hits are over-represented in it overall.
LmPK inhibitor – LmPK (Leishmania mexicana) enzyme inhibition; Q27686; purified LmPK, Kinase-Glo ATP luminescence, 1 h; 0.37% of 290,000 active; Potency, µM (top dose mostly 57.5 µM), inactives show at the highest dose activity change, negative = inhibition, hits mostly inhibitors; note: potency is the fitted concentration of half-maximal effect; % is set by controls: 0 for no effect and ±100 for the full control effect
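Purified LmPK (0.1 nM) converted ADP (0.1 mM) to ATP with PEP (0.5 mM) in imidazole buffer pH 7.2 with KCl and MgCl2, 1 h at room temperature. ATP was read by Kinase-Glo luminescence; data normalized to uninhibited and no-enzyme controls.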
Tb PYK inh – inhibitors of Trypanosoma brucei pyruvate kinase. Q57TT1. TbPYK enzyme, Kinase-Glo Plus ATP luminescence, 45 min. Potency, µM (top dose mostly 76.8 µM), inactives show at the top dose activity, negative = inhibition, most hits filed as inhibitors. 0.12% of 410,000 active; note: potency is the fitted concentration of half-maximal effect; % is set by controls: 0 for no effect and ±100 for the full control effect; nearly all actives have a fitted effect of over 50% in size
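Assay buffer: 50 mM TEA pH 7.2, 100 mM KCl, 10 mM MgCl2, 0.05% BSA, 0.01% Tween-20. Pyruvate kinase from T. brucei plus substrate met compound, then ADP (130 uM final). Luminescence was read post 45 min RT.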
Giardia FBPA inh – blocks Giardia fructose-bisphosphate aldolase activity; purified Giardia FBPA; 0.71% of 290,000 active; Potency, µM (highest dose often 59.6 µM), for the others: at the top dose activity, negative = inhibition, usual class: inhibitors; note: potency is the fitted concentration of half-maximal effect; % is set by controls: 0 for no effect and ±100 for the full control effect; nearly all actives have a fitted effect of over 55% in size
Target sequence (A8B2U2 whole entry, looked up): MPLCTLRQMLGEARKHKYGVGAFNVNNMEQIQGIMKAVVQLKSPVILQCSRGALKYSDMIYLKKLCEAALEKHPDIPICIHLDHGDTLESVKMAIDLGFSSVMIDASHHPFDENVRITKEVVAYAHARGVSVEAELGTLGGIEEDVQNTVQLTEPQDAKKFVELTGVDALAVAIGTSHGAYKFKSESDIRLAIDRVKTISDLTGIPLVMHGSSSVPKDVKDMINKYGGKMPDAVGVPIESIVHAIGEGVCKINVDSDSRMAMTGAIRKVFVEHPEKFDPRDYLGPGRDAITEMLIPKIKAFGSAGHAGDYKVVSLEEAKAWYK
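Giardia FBPA (40 nM reagent) was preincubated 10 min at RT with compound (up to 57.5 uM final), then substrate plus GAPDH/TPI/NAD/arsenate coupling system with diaphorase/resazurin was added; resorufin fluorescence (525/598 nm) was read after 20 min.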
Cycloheximide cs – counter-screen hit for Shiga toxin inhibitors, cycloheximide; cell reporter, cycloheximide protein synthesis inhibition counterscreen; max response, %; 12% of 300,000 active; in the data active = max response mostly above about 13%, no sharp cut-off; inactive = mostly below about 14%; note: read at 38.3 µM for the half of the compounds with a filed dose; 0% is about no effect
RE007 growth inh – less growth of the S. pombe RE007 Vpr strain | 0.21% of 360,000 active | AID 651644 | Potency, µM (doses to about 92.2 µM), for inactives: at the highest dose activity change, negative = less growth, actives largely listed as inhibitors | S. pombe RE007 Vpr strain, BacTiter-Glo ATP luminescence, 24 h; active = well fitted falling curve with a large enough effect; note: potency is the fitted concentration of half-maximal effect; % is set by controls: 0 for no effect and ±100 for the full control effect; nearly all actives have a fitted effect of over 50% in size
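Fission yeast RE007 carrying one integrated HIV-1 vpr copy, seeded at OD 0.01 in PMG+AL medium with 23 nL pinned compound. Grown 24 h at 30 degrees; viability read by BacTiter-Glo luminescence after 5 min.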
Shiga inhibitor – inhibitors of Shiga toxin in Vero cells. Vero cells, Shiga toxin protein synthesis inhibition reporter. inhibition, % at 38.7 µM. 9.2% of 290,000 active; in the data active = inhibition mostly above about 28%, no sharp cut-off; inactive = mostly below about 43%; note: 0% is about no effect
The depositor's hits bear a star; ? = inconclusive; / = no result shown; + = active, no number; [ ] = dose if it differs, or a comment. Unless noted, calls come from the whole dose curve; as a rule, active = well fitted curve in the direction sought with a large enough effect; inconclusive = small, poorly fitted or top-dose-only effect, or another doubt; inactive = no such curve, though single readings can be large; an effect the other way counts as inactive or inconclusive.

SMILES	LmPK inhibitor	Tb PYK inh	Giardia FBPA inh	Cycloheximide cs	RE007 growth inh	Shiga inhibitor
CSc1ccc(C(=O)NC2CCSc3ccccc32)cc1 (stereo not given)	-1%	2%	3%	11*	5%	38
C=CCN(c1ccccc1)S(=O)(=O)c1ccc2[nH]cc(C(=O)NCCOC)c(=O)c2c1	2%	-4%	-2%	-2	-6%	-6
CCOc1cc(C(=O)OCc2cc(=O)n3nc(C4CC4)sc3n2)cc(OCC)c1OCC	/	-4%	/	/	/	/
Clc1cccc(Oc2cnc3ccccc3n2)c1	-5%	-3%	6%	22*	-12%	33
CN(C)CCNC(=O)c1ccc2nc(Cc3ccccc3)oc2c1	/	0%	/	/	/	/
COc1ccc(C(=O)NCC2(c3ccccc3)CCOCC2)cc1	-2%	3%	0%	36*	6%	63
Cc1ccc2[nH]c(=O)c(CN(CCc3ccccc3)C(c3nnnn3Cc3ccco3)C(C)C)cc2c1 (stereo not given)	2%	3%	-16%	15	10%	40*
O=Cc1ccc(-c2cccc(C(=O)O)c2)o1	-2%	-5%	3%	13	0%	25
COc1ccccc1/C=N/NC(=O)c1csc(C)c1C	-1%	0%	-1%	15*	-5%	39*
O=C(Nc1nnc(S(=O)(=O)N2CCCCCC2)s1)c1ccccc1F	-7%	0%	-22%	11*	-15%	18
COc1ccc(NC(=O)c2ccc(-c3ccc(OC)cc3)s2)cc1	-9%	5%	-1%	20	-9%	72*
CCN1CCN(C(c2cccc(F)c2)c2c(O)cc(C)n(CCOC)c2=O)CC1 (stereo not given)	/	0%	/	/	/	/
COc1ccc(N(CC(=O)N2CCN(c3ccccc3)CC2)S(=O)(=O)c2c(C)nn(C)c2C)cc1	/	1%	/	/	/	/
O=S1(=O)CC(N2CCC(Cc3ccccc3)CC2)CN1CCc1ccccc1 (stereo not given)	/	4%	/	/	-8%	/
O=C(Cc1c[nH]c2ccccc12)Nc1nccs1	1%	1%	1%	13	-12%	21
Cc1cnc(C(=O)Nc2ccc3c(c2)CCC3)cn1	-22%	2%	-2%	39*	8%	82*
O=C(O)CC(NC(=O)OCc1ccccc1)c1ccc(Br)cc1 (stereo not given)	0%	5%	19%	-3	11%	-7
COC/C=C/C1=CC2=CC(=O)C(C)(OC(=O)c3cnc4ccccc4n3)C(=O)C2=CN1Cc1ccc2c(c1)OCO2 (stereo not given)	-2%[11.5 µM]	/	?	/	/	/
COc1ccccc1-[n+]1c(C)cc(/C=C2\Sc3ccccc3N2C)cc1C	2%	-1%	-13%	32*	?	24
CCOC(=O)C1(CCc2ccccc2)CCN(C(=O)C(C)n2cncn2)CC1 (stereo not given)	1%	4%	4%	-3	-3%	19
CCC(Cn1nnc2ccccc2c1=O)NC(=O)Nc1cc(Cl)ccc1OC (stereo not given)	/	-1%	/	/	/	/
COc1ccc(NC(=S)NC(=O)c2ccccc2Cl)cc1	0%	-2%	-5%	38*	-7%	96*
CCOc1ccc2nc(NC(=O)C3CCCO3)sc2c1 (stereo not given)	2%	-3%	-2%	1	-11%	24
CN(C)S(=O)(=O)Oc1ccsc1C(=O)Nc1ccccc1Cl	-1%	0%	2%	-2	-14%	14
Cc1csc(SCCN2C(=O)c3ccccc3C2=O)n1	-4%	0%	0%	40*	-7%	102*
SMILES	LmPK inhibitor	Tb PYK inh	Giardia FBPA inh	Cycloheximide cs	RE007 growth inh	Shiga inhibitor
Cc1ccc(-n2nc(C(=O)N(C)Cc3ccccc3)c3c4ccccc4n(C)c3c2=O)cc1	/	4%	/	/	/	/
COC(=O)c1ccc(NC(=O)N2CCC(CN3CCc4ccccc4C3)CC2)cc1	/	4%	/	/	/	/
COc1cc(C(=O)N2CCCCCCC2)ccc1OC1CCN(C(C)=O)CC1	-7%	-3%	-4%	30*	-5%	43*
COc1ccc(Cl)cc1NC(=O)c1cc(C)nc2c1c(C)nn2-c1ccccc1	/	-1%	/	/	/	/
Clc1cccc(-c2nnc(-c3ccccc3)o2)c1	25µM*	-10%	3%	36*	20µM*	59*
Cc1ccsc1/C=N/Nc1ncnc2nc[nH]c12	?	-7%	-3%	42*	0%	85*
COc1ccc(Cl)cc1NC(=O)c1cnc2sccn2c1=O	5%	-6%	-5%	-2	-5%	25
COc1ccccc1NC(=O)Nc1nnc(-c2ccco2)s1	0%	/	/	0	/	17
Cc1cccc(OCCSc2nncn2C)c1	4%	1%	6%	33*	-16%	35
OC(c1ccccc1)(c1nc(-c2cccc(F)c2)cs1)C(F)(F)F (stereo not given)	/	-1%	/	/	-1%	/
CC(NS(=O)(=O)c1ccccc1Cl)C1CC2CCC1C2 (stereo not given)	5%	7%	-17%	0	-4%	10
O=C(CP(=O)(c1ccccc1)c1ccccc1)Nn1cnnc1	-6%	-7%	1%	49*	8%	99*
Oc1ccc(Cl)cc1C=NCCc1ccccc1	-9%	1%	4%	15*	-15%	57*
CC1(C)CC(=O)N(c2cc(Cl)cc(Cl)c2)C(=O)C1	2%	-1%	8%	-2	-19%	-9
CCOC(=O)/C(C#N)=C/c1ccc(SC)cc1	-1%	2%	-21%	27	14%	34
CCc1ccc(OCC(=O)NCc2ccco2)c(Br)c1	-1%	-3%	4%	40*	-20%	106*
COc1ccc(C2C(C(=O)Nc3ccccc3)=C(C)Nc3c(C(=O)Nc4ccccc4)cnn32)cc1 (stereo not given)	/	10%	/	/	/	/
O=C(NCCSCc1ccco1)c1ccc(CN2CCOCC2)cc1	-2%	0%	3%	9.4*	-14%	66
COc1cc(/C=C(\C#N)C(=O)Nc2nnc(C(F)(F)F)s2)ccc1OCc1ccc(C(F)(F)F)cc1C(F)(F)F	/	/	1%	-4	/	13
COc1ccc(CNc2ncnc3ccc(-c4ccccc4C#N)cc23)c(OC)c1	/	/	1%	/	/	/
O=C(c1ccc2nc(Cc3ccccc3F)oc2c1)N1CCCC1	-10%	-1%	/	41*	-17%	87*
Oc1ccc2ccccc2c1C=Nc1ccccc1-c1nc2ccccc2[nH]1	-10%	-18%	?	43*	4%	59*
COC(=O)/C(=C1/Oc2cc3c(cc2S1)OCO3)C(F)(F)F	1%	3%	4%	1	1%	0
COC(=O)N/N=C/c1ccc(-c2ccc(C)c(Cl)c2)o1	0%	5%	2%	16*	2%	38
CCOc1cc(/C=C(/C#N)c2nc3ccccc3[nH]2)ccc1OCc1ccc(C(=O)O)o1	7%	4%	/	8	-7%	30
